Results filed as inconclusive are left out. Entries that show only a call come without a potency. The source made the active and inactive calls. The call rests on the fitted dose curve; in most records, active means well fitted inhibition curve with a large enough effect; inconclusive means small, poorly fitted or top-dose-only effect; inactive means no such curve, though single readings can be large or run the other way.
Experiments:
[1] = test system: Zika virus NS2B-NS3 protease (unlinked complex); experiment: Primary screen GU Rhodamine qHTS for Zika virus inhibitors: Unlinked NS2B-NS3 protease assay (AID 1347159); further: nearly all actives have a fitted effect of over 60% in size
How it was run: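 Percent inhibition came from the 15-min rise in Rhodamine110 fluorescence (1.5 microM substrate, ~15% conversion), normalized to no-inhibitor and no-enzyme wells and Hill-fitted. Unlinked protease, 25 nM, pH 8.0 Tris buffer; compounds up to 114 microM, 15-min preincubation.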

[2] = test system: Zika virus NS2B-NS3 protease (linked construct); experiment: Primary screen NINDS Rhodamine qHTS for Zika virus inhibitors (AID 1347160); further: nearly all actives have a fitted effect of over 55% in size
How it was run: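 Rhodamine110-peptide cleavage (1.5 µM substrate) by 25 nM linked NS2B-NS3 enzyme at pH 8.0 (Tris, Tween 20), after 15 min RT preincubation with compounds; 15-min fluorescence change normalized to controls and Hill-fitted.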
Potency means the concentration at half of the fitted maximal effect.

| Compound | Potency [1] | Potency [2] |
| --- | --- | --- |
| CC(O)C(O)/C=C/C=C/C(=O)O[C@@H]1C=C2COC(=O)[C@]2(O)[C@@]2(C)CCCC(C)(C)C12 (stereo partly specified) | inactive | inactive |
| NC(=O)c1cccc(-c2cc(O)cc(OC(=O)NC3CCCCC3)c2)c1 | inactive | inactive |
| CC(=O)O[C@@H]1[C@@H](OC(=O)/C=C/c2ccccc2)[C@H](C)O[C@@H](O[C@H]2[C@@H]3C=CO[C@@H](O[C@@H]4O[C@H](CO)[C@@H](O)[C@H](O)[C@H]4O)[C@@H]3[C@@]3(CO)O[C@@H]23)[C@@H]1OC(C)=O | inactive | inactive |
| C/C1=C\C[C@H](O[C@@H]2O[C@H](CO)[C@@H](O)[C@H](O)[C@H]2O)/C(C)=C/[C@H]2OC(=O)[C@H](C)[C@@H]2CC1 | inactive | inactive |
| O=C(O[C@H]1[C@@H]2C=CO[C@@H](O[C@@H]3O[C@H](CO)[C@@H](O)[C@H](O)[C@H]3O)[C@@H]2[C@@]2(CO)O[C@@H]12)c1ccc(O)cc1 | inactive | inactive |
| C/C(=C/CCC(CO)C1CCC2(C)C3CCC4C(C)(C)C(OC5OC(CO)C(O)C(O)C5O)CC(O)C45CC35CCC12C)COC1OC(CO)C(O)C(O)C1O (stereo unspecified) | inactive | inactive |
| C[C@@H]1C(=O)O[C@H]2CC34[C@H]5C[C@@H](C(C)(C)C)C36[C@@H](OC(=O)[C@@H]6O)OC4(C(=O)O5)[C@]21O (stereo partly specified) | inactive | inactive |
| O=C(/C=C/c1ccc(O)cc1)OC[C@]12O[C@H]1[C@@H](O)[C@@H]1C=CO[C@@H](O[C@@H]3O[C@H](CO)[C@@H](O)[C@H](O)[C@H]3O)[C@@H]12 | inactive | inactive |
| OCCc1ccc(O[C@@H]2O[C@H](CO)[C@@H](O)[C@H](O)[C@H]2O)c(O)c1 | inactive | inactive |
| CC(C)CC1(C(=O)OCc2ccc(O[C@@H]3O[C@H](CO)[C@@H](O)[C@H](O)[C@H]3O)cc2)CC(=O)OC(C(=O)O)CC(=O)OCC2OC(O1)C(OC(=O)/C=C/c1ccc(O)cc1)C(O)C2O (stereo partly specified) | inactive | inactive |
| CCC[C@@H]1C[C@@H](C(=O)N[C@H](C(C)Cl)[C@H]2O[C@H](SC)[C@H](O)[C@@H](O)[C@H]2O)N(C)C1 (stereo partly specified) | inactive | inactive |
| C#Cc1cnc2[nH]c(=O)n(C(CC)CC)c2n1 | inactive | inactive |
| C=CC1(C)CC(O)C2(CCC3C(C)(C(=O)O)CCCC3(C)C2=O)C1 (stereo unspecified) | inactive | inactive |
| CC(=O)OCCC(C)CCC1C(C)(O)CCC2C(C)(C)CCCC21C (stereo unspecified) | 8.91 µM (active) | 11.2 µM (active) |
| O=S(=O)(Nc1ccc(C(O)(C(F)(F)F)C(F)(F)F)cc1)c1cccs1 | inactive | inactive |
| NC(=O)[C@H]1CCCCc2c1[nH]c1ccc(Cl)cc21 | inactive | inactive |
| CCOc1cc2ncc(C#N)c(Nc3ccc(OCc4ccccn4)c(Cl)c3)c2cc1NC(=O)/C=C/CN(C)C | inactive | inactive |
| CCCC(N[C@@H](C)C(=O)N1[C@H](C(=O)O)C[C@@H]2CCCC[C@@H]21)C(=O)OCC (stereo partly specified) | inactive | inactive |
| O=c1c2cccnc2n(-c2cccc([N+](=O)[O-])c2)c(=O)n1Cc1ccncc1 | inactive | inactive |
| COc1cc(C2Oc3c(O)cc(CCCO)cc3C2CO)ccc1O[C@H]1O[C@H](C)[C@@H](O)[C@H](O)[C@@H]1O (stereo partly specified) | inactive | inactive |
| N#CCc1ccc(O)cc1O[C@@H]1O[C@H](CO)[C@@H](O)[C@H](O)[C@H]1O | inactive | inactive |
| CC1CCC2C(C(=O)O)=CC3C(O)C(C)(C)CC123 (stereo unspecified) | inactive | inactive |
| CC1=CCC2C(C)(CO)CCCC2(CO)C1CO (stereo unspecified) | 15.8 µM (active) | 15.8 µM (active) |
| CC(=O)[C@@H]1CC[C@]2(C(=O)O)CC[C@]3(C)C(CCC4[C@@]5(C)CC[C@H](O)C(C)(C)C5CC[C@]43C)C12 (stereo partly specified) | inactive | inactive |
| COC(=O)C1=CO[C@@H](O[C@@H]2O[C@H](CO)[C@@H](O)[C@H](O)[C@H]2O)[C@@H]2[C@@](C)(O)[C@@H](O)C[C@]12O | inactive | inactive |
| C=C1CC[C@@H]2[C@](C)(CC[C@H](O)[C@@]2(C)CCC=C(C)C)[C@@H]1Cc1c[nH]c2ccccc12 | inactive | inactive |
| CC1(C)OC(=O)C(OCC2CC2)=C1c1ccc(S(C)(=O)=O)cc1 | inactive | inactive |
| C[C@@H]1O[C@@H](O[C@@H]2[C@@H](O)[C@@H](O)[C@H](O[C@@H]3[C@@H](O)[C@@H](O[C@]4(CO)O[C@H](CO)[C@@H](O)[C@@H]4OC(=O)/C=C/c4ccc(O)cc4)O[C@H](CO)[C@H]3OC(=O)/C=C/c3ccc(O)cc3)O[C@H]2C)[C@H](O)[C@H](O)[C@H]1O | inactive | inactive |

— PubChem BioAssay (NCATS)
